The values that follow come from PubChem BioAssay.

The source made the active and inactive calls.

A short description of assay [1]: optical density shifts of acrAB sulA E. coli – strain DRC41, OD650, 48 h, E. coli filamentation inducer project, primary screen (AID 1152).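 Further: E. coli MC1000 strain DRC41 lacking acrAB efflux pump and sulA.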 As to conditions: higher = more signal, called active from +8 up or from −8 down.
Assay [2] in a line: probe aLefty1 binding on compound microarray – biochemical, small-molecule microarray, 635/667 nm fluorescence, primary screen (AID 1153).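 Further: score merges spot fluorescence with signal-to-noise ratio from the scanned slide images.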 Conditions: higher = more signal.
The nature of assay [3]: plasmodial surface anion channel blockers, osmotic lysis – cell-based, P. falciparum Indochina, OD700, 1 h, primary screen (AID 1154). Conditions: P. falciparum Indochina infected RBC osmotic lysis, higher = more signal, called active from +8 up or from −8 down.
Assay [4] is described as follows: plasmodial surface anion channel blockers, osmotic lysis – cell-based, P. falciparum Indochina, OD700, 2 h, primary screen (AID 1155).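 Further: lysis reports solute entry through the parasite surface anion channel PSAC.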 As to conditions: P. falciparum Indochina infected erythrocytes, higher = more signal, called active from +8 up or from −8 down.
Assay [5] can be described thus: changes in parasitized red cell lysis, either direction – P. falciparum Indochina, OD700, 3 h, PSAC antagonist project, primary screen (AID 1156). As to conditions: P. falciparum-infected erythrocytes, osmotic lysis, higher = more signal, called active from +8 up or from −8 down.
A short description of assay [6]: plasmodial surface anion channel blockers, osmotic lysis – cell-based, P. falciparum Indochina, OD700, 18 h, primary screen (AID 1157). Conditions: P. falciparum Indochina infected erythrocytes, osmotic lysis OD700, 18 h; higher = more signal, called active from +8 up or from −8 down.
Assay [7] can be described thus: S6 kinase pathway phospho-S6 level changes – cell-based, A549, cytoblot, luminescence, serum-stimulated, primary screen (AID 1158).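 Further: serum-stimulated A549 lung adenocarcinoma cells; signal is phosphorylated S6 detected by cytoblot immunostaining with HRP secondary.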 Conditions: 5 h, higher = more signal.
Assay [8] concerns the target NADPH oxidase 2 (Homo sapiens) (UniProt P04839). In words: compounds shifting NOX2 Amplex Red fluorescence – cell-based, HEK293-NOX2, PMA-stimulated, NOX inhibitor project, primary screen (AID 1159). Further: test concentration not given here. Conditions: 45 min, higher = more signal, called active from +8 up or from −8 down.
The target of assay [9] is NADPH oxidase 4 (Homo sapiens) (UniProt Q9NPH5). In words: compounds shifting NOX4 Amplex Red fluorescence – cell-based, HEK293-NOX4, tetracycline-induced, NOX inhibitor project, primary screen (AID 1160). As to conditions: HEK293-NOX4, Amplex Red H2O2 fluorescence, 45 min; higher = more signal, called active from +8 up or from −8 down.
The target of assay [10] is NADPH oxidase 5 (Homo sapiens) (UniProt Q96PH1). In words: compounds shifting NOX5 Amplex Red fluorescence – cell-based, HEK293-NOX5, NOX inhibitor project, primary screen (AID 1161). Conditions: HEK293-NOX5, ionomycin, 45 min, higher = more signal.
A short description of assay [11]: compound effects on lung adenocarcinoma cell viability – A549, calcein-AM fluorescence, 48 h, basal, profiling panel (AID 1162). Further: test concentration not given here. As to conditions: higher = more signal.
Assay [12] in a line: compound effects on differentiated 3T3-L1 adipocyte viability – cell-based, 3T3-L1 adipocytes, calcein-AM fluorescence, 48 h, basal, profiling panel (AID 1163). Further: test concentration not given here. Conditions: 3T3-L1 adipocytes viability, higher = more signal.
A short description of assay [13]: compound effects on hepatocellular carcinoma cell viability – HepG2, calcein-AM fluorescence, 48 h, basal, profiling panel (AID 1164). Further: test concentration not given here. Conditions: higher = more signal.
Assay [14] can be described thus: compound effects on multiple myeloma cell viability – MM1S, calcein-AM fluorescence, 48 h, basal, profiling panel (AID 1165). Further: test concentration not given here. Conditions: higher = more signal.
Assay [15] in a line: calcein-AM signal in unstimulated myeloma cells – cell-based, calcein-AM fluorescence, 48 h, PK04 Diversity Set, profiling panel (AID 1166).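 Further: cells grown under basal conditions without added stimulus; test concentration not given here.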 Conditions: RPMI8226 myeloma viability, higher = more signal.
A short description of assay [16]: JC-1 mitochondrial signal, unstimulated HepG2 cells – cell-based, JC-1 fluorescence, 24 h, 100 nL compound, profiling panel (AID 1167). Further: test concentration not given here. Conditions: HepG2 mitochondrial potential, higher = more signal.
A short description of assay [17]: JC-1 mitochondrial signal, unstimulated adipocytes – cell-based, JC-1 fluorescence, 3T3-L1 adipocytes, 24 h, 100 nL compound, profiling panel (AID 1168). Further: test concentration not given here. As to conditions: JC-1 mitochondrial fluorescence, higher = more signal, called active from +8 up or from −8 down.
The nature of assay [18]: JC-1 mitochondrial signal, unstimulated myeloma cells – cell-based, JC-1 fluorescence, RPMI8226, 24 h, 100 nL compound, profiling panel (AID 1169). Further: test concentration not given here. Conditions: JC-1 mitochondrial potential fluorescence, higher = more signal.
Assay [19] is described as follows: JC-1 mitochondrial signal, unstimulated MM1S myeloma – cell-based, JC-1 fluorescence, 24 h, 100 nL compound, profiling panel (AID 1170). Further: test concentration not given here. As to conditions: MM1S mitochondrial potential, higher = more signal.
The nature of assay [20]: resazurin metabolic signal in A549 cells – cell-based, resazurin fluorescence, 24 h, PK04 Diversity Set, profiling panel (AID 1171). Further: test concentration not given here. As to conditions: A549 viability, higher = more signal, called active from +8 up or from −8 down. (In general: The colour change of resazurin is a common sign of viable cells or microbes.)

NADPH oxidase 5 (Homo sapiens), sequence (Q96PH1 whole entry, looked up): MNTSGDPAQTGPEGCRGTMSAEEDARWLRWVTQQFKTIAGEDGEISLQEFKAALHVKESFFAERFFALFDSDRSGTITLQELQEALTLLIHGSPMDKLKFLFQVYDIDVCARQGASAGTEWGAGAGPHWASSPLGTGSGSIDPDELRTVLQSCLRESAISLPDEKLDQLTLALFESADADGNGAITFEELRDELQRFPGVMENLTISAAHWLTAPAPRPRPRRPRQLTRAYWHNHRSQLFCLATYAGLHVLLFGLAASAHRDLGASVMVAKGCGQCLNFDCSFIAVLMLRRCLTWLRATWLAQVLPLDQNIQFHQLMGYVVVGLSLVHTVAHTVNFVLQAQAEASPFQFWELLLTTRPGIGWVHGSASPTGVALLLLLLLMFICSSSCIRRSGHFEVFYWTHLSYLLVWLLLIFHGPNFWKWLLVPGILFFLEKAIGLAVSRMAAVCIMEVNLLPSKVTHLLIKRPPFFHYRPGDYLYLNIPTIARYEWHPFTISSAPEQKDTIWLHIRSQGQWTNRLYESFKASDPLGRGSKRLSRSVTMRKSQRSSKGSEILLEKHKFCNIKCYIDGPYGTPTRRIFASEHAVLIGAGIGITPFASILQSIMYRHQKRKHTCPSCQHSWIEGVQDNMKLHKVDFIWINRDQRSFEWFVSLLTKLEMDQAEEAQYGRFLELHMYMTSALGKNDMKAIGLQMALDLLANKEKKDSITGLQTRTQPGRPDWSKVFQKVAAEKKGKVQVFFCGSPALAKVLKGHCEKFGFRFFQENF
NADPH oxidase 2 (Homo sapiens), sequence (P04839 whole entry, looked up): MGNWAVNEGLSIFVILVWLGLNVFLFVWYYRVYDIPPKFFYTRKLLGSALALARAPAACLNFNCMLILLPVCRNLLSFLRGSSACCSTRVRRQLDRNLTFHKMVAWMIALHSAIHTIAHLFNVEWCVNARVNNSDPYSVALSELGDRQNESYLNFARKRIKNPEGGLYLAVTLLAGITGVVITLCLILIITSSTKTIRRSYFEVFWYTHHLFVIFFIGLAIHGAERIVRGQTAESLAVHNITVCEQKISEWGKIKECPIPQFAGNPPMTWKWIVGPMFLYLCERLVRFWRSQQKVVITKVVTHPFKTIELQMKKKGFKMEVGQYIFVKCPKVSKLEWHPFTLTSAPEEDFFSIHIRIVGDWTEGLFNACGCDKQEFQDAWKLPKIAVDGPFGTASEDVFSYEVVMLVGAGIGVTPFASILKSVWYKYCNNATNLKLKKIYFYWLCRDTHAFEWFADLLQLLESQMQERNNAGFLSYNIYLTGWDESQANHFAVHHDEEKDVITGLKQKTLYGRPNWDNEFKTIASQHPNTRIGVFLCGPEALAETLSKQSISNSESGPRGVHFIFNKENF
NADPH oxidase 4 (Homo sapiens), sequence (Q9NPH5 whole entry, looked up): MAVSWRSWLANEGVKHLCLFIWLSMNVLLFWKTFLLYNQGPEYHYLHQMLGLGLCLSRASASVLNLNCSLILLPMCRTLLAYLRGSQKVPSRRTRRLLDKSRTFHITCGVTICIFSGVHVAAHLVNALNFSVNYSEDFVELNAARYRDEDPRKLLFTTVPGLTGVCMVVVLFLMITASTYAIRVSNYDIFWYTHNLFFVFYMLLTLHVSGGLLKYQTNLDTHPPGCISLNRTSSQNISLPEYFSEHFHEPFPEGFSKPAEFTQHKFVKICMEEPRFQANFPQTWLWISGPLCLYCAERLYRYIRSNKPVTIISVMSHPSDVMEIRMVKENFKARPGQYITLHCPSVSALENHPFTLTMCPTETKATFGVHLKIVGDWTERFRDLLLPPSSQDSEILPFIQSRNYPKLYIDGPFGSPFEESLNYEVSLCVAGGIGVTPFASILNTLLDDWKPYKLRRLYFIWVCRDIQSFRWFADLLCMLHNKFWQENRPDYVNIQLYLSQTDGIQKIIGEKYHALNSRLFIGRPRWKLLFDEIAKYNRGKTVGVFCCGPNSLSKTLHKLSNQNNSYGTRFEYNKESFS

With `COc1ccc(C(=O)Nc2ccc(CN3C(=O)[C@@]4(O[C@@H](CCn5cc(CCO)nn5)[C@H]([Si](C)(C)c5ccc(OC)cc5)[C@H]4C)c4ccccc43)cc2)cc1`, the z-score was -2.53 (inactive) in assay [1]; 27.6 (active) in assay [3]; 16.4 (active) in assay [4]; 2.35 (inactive) in [5]; 1.43 (inactive) in [6]; -0.368 in [7]. Further, the z-score is -1.81 (inactive) in assay [8]; 0.515 (inactive) in [9]; 3.12 in assay [10]; -0.883 in assay [11]; -0.319 in assay [12]; -3.14 in [13]. For the same compound, the z-score is -2.68 in assay [14]; -4.27 in [15]; -1.29 in assay [16]; -0.201 (inactive) in [17]; -0.913 in assay [18]; -2.22 in assay [19]. Also, the z-score in assay [20] is -3.31 (inactive). Moreover, in [2], the composite z-score stood at 0.232.

Regarding `COc1ccc(C(O)C2C=CC3C(=O)N(C)C(=O)C3N2N(c2ccccc2)c2ccccc2)cc1` (stereo not given), the z-score in assay [1] was -1.3 (inactive); in [3] it was 2.07 (inactive); in assay [4], 1.14 (inactive); in assay [5], 0.509 (inactive); in assay [6], 0.974 (inactive); in assay [7], -0.478. Besides, the z-score in assay [8] is -0.685 (inactive); in [9] it was -2.05 (inactive); in assay [10] it was -0.77; in [11], -0.738; in assay [12], -0.863; in [13], 0.132. Moreover, the z-score in assay [14] is 0.513; in [15], -0.556; in assay [16], -0.93; in assay [17], -1.3 (inactive); in assay [18], -0.544; in assay [19], -0.426. Also, the z-score in assay [20] was -0.691 (inactive). In addition, the composite z-score in assay [2] came out at 0.363.

Consider `O=C1C2C=CC(C(O)C3CCCCC3)N(n3cnnc3)C2C(=O)N1Cc1ccccc1` (stereo not given), for which the z-score in [1] is 0.253 (inactive); in [3], 2.45 (inactive); in assay [4], -0.471 (inactive); in assay [5], 0.312 (inactive); in assay [6], -1.6 (inactive); in assay [7] it was 1.75. The z-score in assay [8] was -4 (inactive); in assay [9], -0.921 (inactive); in assay [10] it was -5.07; in assay [11], -0.916; in assay [12], 0.379; in assay [13] it was -0.611. For the same compound, the z-score in assay [14] was -0.453; in assay [15], -0.441; in [16], -0.37; in assay [17] it was -2.27 (inactive); in assay [18], -0.0098; in assay [19], -1.04. Besides, in assay [20], the z-score is 0.714 (inactive). Moreover, the composite z-score in assay [2] turned out to be 0.375.

On to `COc1ccc(C(O)C2C=CC3C(=O)N(c4ccccc4)C(=O)C3N2Nc2ccc(C#N)cc2)cc1OCc1ccccc1` (stereo not given), for which the z-score in [1] was -1.37 (inactive); in [3] it was 9.41 (active); in [4] it was 2.2 (inactive); in [5], 0.918 (inactive); in assay [6], 1.27 (inactive); in assay [7] it was -0.98. Besides, the z-score was -1.69 (inactive) in [8]; -2.41 (inactive) in assay [9]; -2.45 in [10]; 0.233 in assay [11]; -0.735 in [12]; 0.753 in [13]. Besides, the z-score was 0.333 in [14]; -0.692 in [15]; -0.974 in assay [16]; -1.14 (inactive) in assay [17]; -0.137 in assay [18]; -0.222 in assay [19]. Also, the z-score in [20] was 0.141 (inactive). Further, in [2], the composite z-score came to 0.482.

Turning to `NC(=O)N1C(=O)C2C(C1=O)C1C=C(CCCO)C2C(C2CC2)N1Cc1sc2ccccc2c1Cl` (stereo not given), the z-score was 0.4 (inactive) in assay [1]; 13.4 (active) in [3]; 2.12 (inactive) in assay [4]; 0.394 (inactive) in assay [5]; 1.07 (inactive) in assay [6]; 0.125 in assay [7]. For the same compound, the z-score in assay [8] was 2.74 (inactive); in assay [9], 0.923 (inactive); in assay [10] it was -0.549; in [11], 1.01; in [12] it was 0.66; in assay [13], 0.839. The z-score in [14] was -2.97; in [15] it was -0.868; in [16], 0.709; in [17] it was 0.0485 (inactive); in [18] it was -0.0842; in assay [19] it was 0.193. In addition, the z-score in assay [20] is 1.09 (inactive). The compound also registered a composite z-score in [2] of 0.105.

As for `C#CCN1[C@@H](Cc2ccccc2)C(=O)O[C@H](Cc2ccccc2)[C@@H]1/C=C/C1CC1`, the z-score in assay [1] is 0.827 (inactive); in assay [3] it was -0.396 (inactive); in assay [4] it was 0.317 (inactive); in assay [5], -0.199 (inactive); in assay [6], -0.48 (inactive); in [7], -0.328. Moreover, the z-score in assay [8] is -0.279 (inactive); in [9] it was -0.284 (inactive); in assay [10], -2.19; in [11], -0.589; in assay [12], -0.488; in assay [13], 0.196. Besides, the z-score in assay [14] is -2; in [15], -2.16; in [16] it was 2.46; in [17], -0.693 (inactive); in assay [18], -0.812; in assay [19] it was 0.4. The z-score in assay [20] was 3.08 (inactive). The compound further returned a composite z-score in assay [2] of -0.103.

Take `COCCCN1C(=O)[C@@]2(c3ccc([N+](=O)[O-])cc3)CC(=O)N(CC34CC5CC(CC(C5)C3)C4)[C@@H]2c2ccc(CO)cc21`: the z-score in [1] is 0.172 (inactive); in [3] it was -0.409 (inactive); in assay [4], 0.28 (inactive); in [5], 1.48 (inactive); in assay [6], 0.0583 (inactive); in [7], 0.261. For the same compound, the z-score was 0.307 (inactive) in assay [8]; 0.183 (inactive) in [9]; 0.482 in assay [10]; 0.555 in assay [11]; -0.731 in assay [12]; 1.07 in assay [13]. Also, the z-score in [14] is 0.657; in [15], 1.12; in assay [16], 0.722; in assay [17], 0.0634 (inactive); in assay [18], 0.25; in assay [19], -1.87. In addition, the z-score in [20] is -1.25 (inactive). The same compound returned a composite z-score in assay [2] of -0.298.

As to `CC(C)=CCCC=C(C)C(O)C1C=CC2C(=O)N(c3ccccc3)C(=O)C2N1Nc1ccc(C#N)cc1` (stereo not given), the z-score in [1] was -0.817 (inactive); in assay [3] it was 15.5 (active); in [4], 1.88 (inactive); in assay [5] it was 0.918 (inactive); in [6], -1.08 (inactive); in [7] it was 0.0382. For the same compound, the z-score in assay [8] is -1.88 (inactive); in [9], -1.6 (inactive); in assay [10], -0.882; in [11] it was 1.46; in assay [12] it was 0.464; in assay [13] it was 1.47. The z-score was -1.65 in assay [14]; -1.92 in [15]; -0.428 in [16]; -0.926 (inactive) in [17]; -0.483 in assay [18]; -1.29 in assay [19]. In assay [20], the z-score was -1.18 (inactive). Moreover, in [2], the composite z-score came out at 0.304.

Turning to `Cc1ccc(S[C@]2(C(=O)NC3CC3)CC(=O)N(C(C)C)[C@@H]2c2ccc(CO)cc2I)cc1`, the z-score in assay [1] is 0.839 (inactive); in assay [3] it was 5.84 (inactive); in [4], -0.558 (inactive); in [5], 0.927 (inactive); in assay [6], -1.31 (inactive); in [7] it was 2.32. Moreover, the z-score in assay [8] is 0.828 (inactive); in assay [9], -1.91 (inactive); in [10], -2.33; in assay [11], 1.22; in assay [12], 1.07; in assay [13] it was -0.722. Also, the z-score in assay [14] was -2.31; in assay [15] it was -2.82; in assay [16] it was 2.11; in [17], -0.578 (inactive); in assay [18], -0.114; in [19], -2.21. In addition, in [20], the z-score was 0.954 (inactive). The same compound returned a composite z-score in assay [2] of -0.703.
